Laboratory results as given in article PMC10668032, “Altered binding affinity of SIX1-Q177R correlates with enhanced WNT5A and WNT pathway effector expression in Wilms tumor”.
In all, about 33,000 sequences were measured (“e-score”: median about -0.053, highest 2% from about 0.38 on). Many of the other results were omitted from the sample, so the highest values are more common in it than they were.

The sequences below were run against T1, SIX1 homeodomain (reference allele) (human, UniProt Q15475 108-198) (assay: universal protein binding microarray; Universal all-10-mer PBM (8x60K, AMADID 030236), 300 nM GST-tagged protein, Alexa Fluor 488 anti-GST; buffer, salt, pH and temperature not stated (as in Berger); high values mean tight binding). Details: protein: ivt; tags: N-terminal GST; dsDNA, one strand shown.
T1 sequence: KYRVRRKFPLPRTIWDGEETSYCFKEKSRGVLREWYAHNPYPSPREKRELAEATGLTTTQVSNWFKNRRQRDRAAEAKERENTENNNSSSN
Outline: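 Binding of GST-tagged homeodomains is given as 8-mer E-scores from the Universal PBM Analysis Suite. The proteins were produced by in vitro transcription/translation, quantified by anti-GST western blot against a recombinant GST standard curve, and applied in duplicate at 300 nM final concentration to universal 'all 10-mer' protein binding microarrays (8×60K format).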

Sequence | binding signal
GTATGACA | 0.153 ± 0.0497 E-score
AGGATATC | 0.466 ± 0.0183 E-score
AATTAATA | 0.191 ± 0.0409 E-score
CGAGATGA | 0.187 ± 0.0163 E-score
GATCGTTA | 0.198 ± 0.00351 E-score
AAGATCGC | 0.211 ± 0.00754 E-score
CGGGATTA | 0.263 ± 0.0233 E-score
GGGATCCC | 0.415 ± 0.0591 E-score
ATCTCTCC | 0.184 ± 0.128 E-score
CTGGTGTC | 0.414 ± 0.0127 E-score
TATACGCA | 0.304 ± 0.0184 E-score
ATTTATAC | 0.22 ± 0.116 E-score
GAGCGATC | 0.279 ± 0.0379 E-score
ATACACGA | 0.234 ± 0.00563 E-score
ATTATCCC | 0.274 ± 0.0711 E-score
CGTCTAAG | 0.193 ± 0.0194 E-score
ATGAATAC | 0.2845 ± 0.00167 E-score
ATCCATTC | 0.287 ± 0.0196 E-score
AGATAGGG | 0.263 ± 0.0607 E-score
ACGCGATA | 0.316 ± 0.0166 E-score
CGGTGTCC | 0.352 ± 0.0179 E-score
ATACCGTG | 0.384 ± 0.0192 E-score

Sequence | binding signal
ATCCCCTC | 0.387 ± 0.0304 E-score
TATCCTCA | 0.37 ± 0.037 E-score
GTACACGA | 0.165 ± 0.0933 E-score
ATGGGATC | 0.368 ± 0.0389 E-score
CGTATACC | 0.367 ± 0.014 E-score
GAGATCAA | 0.31 ± 0.0391 E-score
GGCGATAC | 0.4435 ± 0.00237 E-score
CCGGGATA | 0.305 ± 0.0131 E-score
TAGAGATA | 0.268 ± 0.0459 E-score
CTACGATA | 0.321 ± 0.0303 E-score
CGATCACG | 0.251 ± 0.0416 E-score
CGGGTCTC | 0.187 ± 0.0479 E-score
CGATACAA | 0.288 ± 0.0425 E-score
AGTGATCC | 0.4519 ± 0.00218 E-score
AGGTATTA | 0.385 ± 0.0849 E-score
ACTGTATA | 0.239 ± 0.0136 E-score
ATATCGAT | 0.411 ± 0.0335 E-score
GACACCCA | 0.396 ± 0.0322 E-score
ACGGTGTC | 0.437 ± 0.0187 E-score
GGATCAAC | 0.39 ± 0.0049 E-score
ATATGACA | 0.2181 ± 0.00196 E-score
AGGATACA | 0.337 ± 0.0073 E-score

Sequence | binding signal
CTAGATGC | 0.153 ± 0.0669 E-score
AGTCTGAT | 0.19 ± 0.0144 E-score
AGTGATAC | 0.489 ± 0.00626 E-score
CTCCGATC | 0.185 ± 0.0542 E-score
ATCGGGTC | 0.285 ± 0.0351 E-score
ACCAGGGT | 0.189 ± 0.0407 E-score
ACGACACC | 0.432 ± 0.024 E-score
GTATTCCA | 0.202 ± 0.0137 E-score
ATACTTAC | 0.218 ± 0.0954 E-score
AGCGTATC | 0.411 ± 0.0267 E-score
GTAGACAC | 0.182 ± 0.0638 E-score
GAGGATAA | 0.278 ± 0.00471 E-score
CGCGTATA | 0.232 ± 0.0592 E-score
CACACCTC | 0.267 ± 0.0486 E-score
ACGATAGC | 0.217 ± 0.0418 E-score
ATCATTAC | 0.295 ± 0.0265 E-score
ATCTTCAG | 0.153 ± 0.0288 E-score
CGGATCAA | 0.417 ± 0.0173 E-score
ATGATCGC | 0.265 ± 0.0383 E-score
CACATATA | 0.165 ± 0.0792 E-score
CCAGATAA | 0.234 ± 0.0252 E-score
ATCCGGGC | 0.3565 ± 0.000735 E-score

Sequence | binding signal
ATATGCGC | 0.27 ± 0.0371 E-score
ATCCACGG | 0.187 ± 0.0301 E-score
ATACGCCG | 0.277 ± 0.0315 E-score
CCGGTAAA | 0.157 ± 0.034 E-score
TAGGGAGA | 0.177 ± 0.0683 E-score
GGGGTATA | 0.441 ± 0.0155 E-score
ATTCGATA | 0.302 ± 0.0451 E-score
CCTCATCG | 0.185 ± 0.0079 E-score
AGACCCCG | 0.23 ± 0.085 E-score
ATACGGTC | 0.256 ± 0.0328 E-score
ATACCCGA | 0.407 ± 0.00771 E-score
AATACCAA | 0.278 ± 0.0235 E-score
ATCCGAAA | 0.246 ± 0.022 E-score
ATCTGGGA | 0.196 ± 0.00724 E-score
GAGGGATA | 0.412 ± 0.00552 E-score
ATAGAGGA | 0.153 ± 0.03 E-score
GATCGGCC | 0.255 ± 0.03 E-score
CGGTATTC | 0.319 ± 0.00856 E-score
CACACCAG | 0.156 ± 0.0892 E-score
ATATGTAG | 0.151 ± 0.0301 E-score
